High-throughput results from PubChem BioAssay.
In the library only some 4.1% were active in any assay of this set; here they are far more common.
tim10-1 inh: inhibits growth of tim10-1 mutant yeast. S. cerevisiae tim10-1 ts strain growth, BacTiter-Glo, 24 h. 330,000 compounds, 2.2% hits. inhibition, % at 20 µM;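 active = inhibition of at least 40%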;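 also: mutant grown at 25 °C; 0% = DMSO wells with yeast and 100% = wells holding no yeast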
PfHsp90 set2: reduces growth (ATP signal) of yeast expressing P. falciparum Hsp90; S. cerevisiae expressing PfHsp90, BacTiter-Glo ATP, 48 h; yeast lacking PDR1 and PDR3 efflux regulators; inhibition, % at 9.4 µM; 310,000 compounds, 0.32% hits; AID 504621;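 active = every replicate shows inhibition above about 80%, whatever the replicate mean, limit read from the data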;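 also: 0% = DMSO neutral controls and 100% = 20 µM radicicol positive controls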
NALP3 yeast inh: NALP3 inhibition in yeast; Yeast reconstituted NLRP3/ASC/caspase-1, beta-gal luminescence, 24 h; inhibition, % at 10 µM; 330,000 compounds, 0.39% hits; AID 2825;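 active = inhibition of 50% or more; inactive = inhibition below 50%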;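 also: plate controls were induced DMSO wells for no effect and uninduced yeast grown without galactose for full effect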
tim23-1 inh: growth inhibitors of tim23-1 mutant yeast. S. cerevisiae tim23-1 growth, BacTiter-Glo luminescence, 24 h. inhibition, % at 20 µM. 330,000 compounds, 1.3% hits;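 active = growth inhibition of the mutant yeast at or above 50%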;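 also: temperature-sensitive mutant grown at 25 °C; plate controls were DMSO-treated mutant yeast for no effect and medium wells lacking yeast for full effect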
NALP1 inh: inhibitors of NALP1 inflammasome in yeast; S. cerevisiae NALP1/ASC/caspase-1 growth, X-gal OD620, 72 h; inhibition, % at 10 µM; 280,000 compounds, 0.61% hits; AID 2071; in the data active = inhibition mostly above about 24%, no sharp cut-off; inactive = mostly below about 32%
TIM10 inh: TIM10 yeast growth inhibition; inhibition, % at 10 µM; 330,000 compounds, 1.4% hits; S. cerevisiae TIM10 strain growth, BacTiter-Glo luminescence, 24 h;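 active = inhibition of 40% or more at the single tested concentration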;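 also: wild-type TIM10 isogenic control strain grown at permissive 25 °C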
tim10-1 confirm: confirmation of tim10-1 mutant yeast growth inhibitors. shares compounds with tim10-1 inh. S. cerevisiae tim10-1 ts strain growth, BacTiter-Glo, 24 h. inhibition, % at 20 µM. 7,400 compounds, 56% hits. AID 463213;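 active = inhibition of yeast growth at or above a set limit in either of two repeat tests at 20 µM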;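 also: tim10-1 mutant grown at permissive 25 °C to find synthetic lethal compounds; 0% = DMSO yeast wells and 100% = medium wells without yeast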
An asterisk follows results filed as active; . = no result given.

SMILES | tim10-1 inh | PfHsp90 set2 | NALP3 yeast inh | tim23-1 inh | NALP1 inh | TIM10 inh | tim10-1 confirm
CCN1C(=O)C(=O)N(CC(=O)Nc2ccccc2OC(F)F)C1=O | -8 | -4 | 11 | -5 | . | 0 | .
C=CCC1Cc2c(cccc2[N+](=O)[O-])C(CC=C)N1 (centres undefined) | 49* | -1 | -7 | 33 | -3 | 18 | 22
CN(C)c1nc(N(C)C)c2cnn(C)c2n1 | . | 1 | . | . | . | . | .
CC[C@]12c3[nH]c4ccc(OC)cc4c3CCN1C(=O)C(CC(=O)NCc1ccco1)C[C@@H]2C(=O)N1CCN(C(=O)c2ccco2)CC1 (some centres undefined) | 13 | 16 | . | 34 | . | -3 | .
CCN(CC)c1ccc(C(=O)NNC(=O)CCNC(=O)c2ccccc2)cc1 | 14 | -6 | 14 | 2 | . | 5 | .
Cc1ccc(-n2nnnc2SCC(=O)N2CCc3ccccc3C2)c(C)c1 | 44* | 13 | 50 | 42 | 1 | 6 | 32*
N=c1sccn1CC(=O)Nc1cccc(Oc2ccccc2)c1 | 20 | -3 | 10 | 8 | 14 | 18 | .
O=C(CNC(=O)c1nc[nH]c1C(=O)N1CCN(c2ccccc2)CC1)OCc1ccccc1 | 12 | -16 | -4 | 25 | 2 | 10 | .
Cc1ccc(C)c(NC(=S)N2CCN(c3cccc(C(F)(F)F)c3)CC2)c1 | 19 | -87 | -22 | -4 | 11 | -17 | .
COc1ccc(-n2nc(C(=O)Nc3ccc(OC)c(OC)c3)c3c4ccccc4n(C)c3c2=O)cc1 | 41* | -85 | -5 | 5 | 12 | 17 | -1
Cc1ccc(C)c(N2CCN(C(=O)c3ccc(CS(=O)Cc4ccc(Cl)cc4)o3)CC2)c1 (centres undefined) | 46* | 11 | 5 | 16 | 31 | 4 | -3
Cc1ccc(S(=O)(=O)NC2CC3CCC2C3)cc1 (centres undefined) | -60 | . | 36 | 3 | . | -123 | .
Cc1ccccc1C(=O)O/N=C(\N)c1ccc([N+](=O)[O-])cc1 | 53* | -10 | 16 | 49 | 23 | 34 | 62*
COc1cccc(/C=C/C(=O)N(C)CC(=O)Nc2ccc(Cl)c(C(F)(F)F)c2)c1 | 7 | . | 11 | 19 | . | 14 | .
CCOc1cc(/C=C2\C(=O)N(c3nc(-c4ccc(Br)cc4)cs3)N=C2c2ccccc2)ccc1O | 47* | -11 | -10 | 24 | 8 | 10 | 15
Clc1ccc(-c2n[nH]c3c2CCC3)c(Cl)c1 | 41* | -8 | 18 | 33 | 12 | 15 | 25
CC(C)(C)OC(=O)N[C@@H](Cc1ccccc1)c1nnc(S(=O)(=O)Cc2cccc(F)c2)o1 | 59* | . | 13 | 23 | -1 | 4 | 50*
CCOc1ccc(NC(=O)c2cc(C3CC3)nc3c2cnn3C(C)C)cc1OC | -12 | -36 | 31 | 21 | . | -8 | .
Cc1cc(C)cc(C(=O)O/N=C(\N)c2ccc(Br)cc2)c1 | 40* | -10 | 16 | 9 | 15 | 35 | 31*
COc1ccc(C(=O)ON=C2C=C(C)C(=O)C(C)=C2)cc1 | 48* | 16 | -6 | 36 | -12 | 22 | 21
O=C(c1ccccc1)c1ccc(OCC(O)CNCc2ccc(F)cc2)cc1 (centres undefined) | . | 44 | . | . | 8 | . | .
CC(C)=CCN1CCN(Cc2cn(C(C)C)c3ccccc23)CC1CCO (centres undefined) | 13 | 1 | 14 | 7 | 22 | 1 | .
Cc1ccc(C(O)P(=O)(OCCC(C)C)c2ccc(N(C)C)cc2)cc1 (centres undefined) | 41* | -34 | -10 | 34 | -2 | 18 | 19
C[C@@H]1CN([C@@H](C)CO)C(=O)c2cccc(NC(=O)Nc3ccc4c(c3)OCO4)c2O[C@H]1CN(C)S(=O)(=O)c1cn(C)cn1 | 15 | 9 | 7 | 2 | . | -5 | .
O=C(NCCS(=O)(=O)N1CCN(c2ccc(F)cc2)CC1)C12CC3CC(CC(C3)C1)C2 | 42* | . | 7 | 45 | . | 33 | 22
Cc1ccc(C)c2c1[nH]c1ccccc12 | 41* | 2 | 29 | 25 | 8 | 31 | 38*
CCc1ccc(/C=C2/C(=O)N(c3ccccc3)C(=S)N2CC(=O)OC)s1 | 27 | 13 | 19 | 42 | 24 | 12 | .
CC1CCN(S(=O)(=O)c2ccc(NC(=O)CCNC(=O)c3ccc(Cl)cc3)cc2)CC1 | -12 | -8 | 14 | 3 | . | -11 | .
